The values that follow come from the supplement of paper PMC4206461.

Values without a mark were called inactive.

This assay concerns Pseudomonas aeruginosa PA14 wild type. The assay is described as follows: respiration area under curve with compound as sole nitrogen source, 24 h (OmniLog AUC (arbitrary units)); higher = more respiration / better utilisation as nitrogen source, active = 2000 or more. As to the method:
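Biolog Phenotype MicroArray plates PM6-PM8: each di/tripeptide is the sole nitrogen source (IF-0 medium with succinate/ferric citrate and dye mix A). Tetrazolium reduction was read in the OmniLog every 15 min for 24 h at 37°C and summarised as area under the respiration curve (arbitrary units). The paper counts values below 2000 as no respiration and above 8000 as solid respiration. Replicate datasets are averaged.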
Regarding `CSCC[C@H](NC(=O)[C@@H](N)Cc1ccccc1)C(=O)O` (plate: PM8), the “respiration area under curve” value is 1220. The result for `N[C@@H](CC(=O)O)C(=O)N[C@@H](CCC(=O)O)C(=O)O` (plate: PM6) reads 291; that for `N[C@@H](Cc1ccccc1)C(=O)N[C@@H](Cc1c[nH]c2ccccc12)C(=O)O` (plate: PM7), 524.

Take `CC[C@H](C)[C@H](NC(=O)[C@@H](N)C(C)C)C(=O)O` (plate: PM7): the “respiration area under curve” value is 9390 (active). Under `O=C(O)[C@H](Cc1ccccc1)NC(=O)[C@@H]1CCCN1` (plate: PM7) stands 7250 (active); under `C[C@H](NC(=O)[C@@H](N)CCCN=C(N)N)C(=O)O` (plate: PM6), 9790 (active); under `CC(C)C[C@H](NC(=O)[C@@H]1CCCN1)C(=O)O` (plate: PM7), 7810 (active). As to `NCC(=O)N[C@H](CC(=O)O)C(=O)O` (plate: PM8), the “respiration area under curve” value was 0.2. Under `CC(C)[C@H](N)C(=O)N[C@H](C(=O)O)C(C)C` (plate: PM7) stands 9240 (active). The result for `N[C@@H](Cc1ccccc1)C(=O)NCC(=O)NCC(=O)O` (plate: PM8) reads 8700 (active); that for `NC(=O)CC[C@H](NC(=O)[C@@H](N)Cc1ccc(O)cc1)C(=O)O` (plate: PM7), 13000 (active).

For the molecule `NCC(=O)NCC(=O)O` (plate: PM6), the “respiration area under curve” value was 3270 (active). On to `CC(C)[C@H](N)C(=O)N[C@@H](C)C(=O)O` (plate: PM8), for which the “respiration area under curve” value was 6590 (active). Regarding `CC[C@H](C)[C@H](N)C(=O)N[C@H](C(=O)O)[C@@H](C)CC` (plate: PM6), the “respiration area under curve” value was 2030 (active). The result for `CC(C)[C@H](NC(=O)[C@@H](N)Cc1ccccc1)C(=O)O` (plate: PM8) reads 6870 (active). The result for `CC(C)[C@H](N)C(=O)N[C@@H](CCC(N)=O)C(=O)O` (plate: PM8) reads 9290 (active); that for `NC(N)=NCCC[C@H](N)C(=O)N[C@@H](CCC(=O)O)C(=O)O` (plate: PM6), 9830 (active).

`N[C@@H](Cc1ccccc1)C(=O)N[C@@H](Cc1ccccc1)C(=O)O` (plate: PM7): the “respiration area under curve” value is 5220 (active).

Regarding `N[C@@H](Cc1c[nH]c2ccccc12)C(=O)NCC(=O)O` (plate: PM7), the “respiration area under curve” value was 3340 (active). The result for `NC(Cc1c[nH]c2ccccc12)C(=O)NC(Cc1ccccc1)C(=O)O` (configuration not stated) (plate: PM7) reads 547. Under `NCC(=O)N[C@H](CO)C(=O)O` (plate: PM8) stands 641; under `O=C(O)[C@H](Cc1ccc(O)cc1)NC(=O)[C@@H]1CCCN1` (plate: PM7), 12200 (active); under `C[C@@H](O)[C@H](N)C(=O)N[C@@H](Cc1ccccc1)C(=O)O` (plate: PM8), 8640 (active). On to `CC(C)[C@H](N)C(=O)NCC(=O)O` (plate: PM7), for which the “respiration area under curve” value is 9460 (active). Take `N[C@@H](CO)C(=O)N[C@@H](CO)C(=O)O` (plate: PM7): the “respiration area under curve” value was 8860 (active). Under `CC(C)[C@H](N)C(=O)N[C@@H](Cc1ccc(O)cc1)C(=O)O` (plate: PM7) stands 8020 (active).

As for `CC[C@H](C)[C@H](N)C(=O)N[C@@H](CCSC)C(=O)O` (plate: PM6), the “respiration area under curve” value was 1290.
